Source: PubChem
EWS-Fli inh = EWS/Fli transcriptional activity inhibition; A673 NR0B1-luciferase reporter, viability-normalised; inhibition, % at 12.6 µM; 0.67% of 350,000 active; AID 651661;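 active = mean inhibition of at least 50% after viability correction, with every replicate also passing that limit; inconclusive = mean reaches 50% but only one of two replicates passes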;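 also: firefly luciferase signal divided by Alamar Blue viability fluorescence both relative to DMSO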
LGR2 inh = Drosophila LGR2 receptor signaling inhibition; HEK293 LGR2, CRE-luciferase, bursicon-stimulated, 4 h; inhibition, % at 9.99 µM; 0.35% of 380,000 active;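 active = drop in luminescence signal, shown as inhibition above about 50% in the replicate tests, limit read from the data, passing the limit was not always enough; inconclusive = probably only some replicates passing the limit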;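 also: agonist challenge used bursicon conditioned medium at about half maximal strength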
PAX8 reporter = PAX8 transcriptional activity inhibition | RMG-I TPO-luciferase reporter, SteadyGlo, 24 h | inhibition, % at 12.6 µM | AID 652154 | 1.2% of 360,000 active;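 active = mean replicate inhibition at least 60% with every replicate also reaching 60%; inconclusive = only one of the two criteria is met; inactive = mean below 60% and not all replicates reaching 60%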;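 also: luciferase light reporting Pax8 driven TPO promoter activity; plate controls were median of neutral control wells for no effect and mitoxantrone controls for full effect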
TWEAK Fn14 block = TWEAK-Fn14 signaling inhibition. TWEAK-stimulated Fn14 reporter cells, luciferase luminescence, 8 h. inhibition, % at 10 µM. 2% of 360,000 active; in the data active = inhibition above about 50%
TROY signal inh = TROY signaling inhibition. Q293 LMP1-TROYcd NF-kB luciferase reporter, 4 h. inhibition, % at 10 µM. 0.98% of 360,000 active;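 active = compounds whose plate-normalised and pattern-corrected inhibition of the luciferase reporter signal at the single screening dose is 50% or more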
* marks the source's active call; other numbers are inactive results; ? = inconclusive; . = no result shown. An excerpt weighted towards active compounds, which were near 2.8% of everything screened.

SMILES	EWS-Fli inh	LGR2 inh	PAX8 reporter	TWEAK Fn14 block	TROY signal inh
COc1ccc(C(=O)Nc2ccc(-c3ccc(C)o3)cc2)cc1S(=O)(=O)N1CCOCC1	.	.	18.0	81.8*	51.4*
CC(=NNC(=S)N1CCC1)c1ccccn1	17.8	38.6	94.0*	39.5	-12.9
O=C(Nc1ccccc1)c1cccc(NC(=O)c2ccco2)c1	-9.3	-1.9	-0.4	100.7*	-3.4
CC(=O)O[C@H]1[C@@H](O)[C@H](O)[C@H](Oc2c(O)c(C)c3c4c2[C@@H](C)CC[C@@H]4[C@@H](C)C[C@H]3C=C(C)C)O[C@H]1C	17.0	8.8	64.3*	27.6	7.8
COC(=O)c1cnc(Oc2ccc(NC(=O)NC(=O)c3c(F)cccc3Cl)cc2)cc1C(F)(F)F	51.1*	-1.3	31.3	-19.3	21.8
CN(C)CCCNc1c2ccccc2nc2ccccc12	47.9	91.7*	10.1	-4.8	-46.8
CO[C@@H]1CN(C)C(=O)c2ccc(NC(=O)c3cccc(F)c3)cc2OC[C@@H](C)NC[C@@H]1C	6.1	-12.8	.	.	.
C[C@@H]1CN([C@H](C)CO)C(=O)Cc2cc(NC(=O)Cn3cnnn3)ccc2O[C@H]1CN(C)S(=O)(=O)c1cccs1	0.8	16.3	-16.0	.	.
O=C(O)C1CC=CCC1C(=O)Nc1ccc2c(c1)OCCO2 (stereo not given)	.	.	-36.4	79.3*	58.7*
Oc1[nH]c2ccc(Br)cc2c1N=NC(=S)Nc1ccc(F)cc1	43.7	1.1	70.4*	62.9*	-3.4
COc1ccc(-n2c(C)c([N+](=O)[O-])c3ccc(O)c(CN4CCCCC4)c32)cc1	.	.	-4.9	48.6	40.2
CCOc1ccccc1NC(=O)c1nc(S(=O)(=O)Cc2ccccc2)ncc1Cl	?	3.3	133.6*	74.0*	74.8*
Cc1ccc(/C=C/C(=O)N2CCN(S(=O)(=O)c3cccs3)CC2)o1	3.1	-6.3	-9.5	85.7*	15.9
C[C@@H]1CCCCO[C@H](CN(C)Cc2ccc(C(F)(F)F)cc2)[C@H](C)CN([C@H](C)CO)C(=O)c2cc(NS(=O)(=O)c3ccc(F)cc3)ccc2O1	22.2	8.0	78.7*	.	.
CN(c1ccc(O)cc1)c1nc(-c2ccccc2)cs1	.	-63.0	.	55.2*	-44.0
N#C/C(=C\c1coc2ccc(O)cc2c1=O)C(=O)Nc1nc2ccccc2s1	-19.2	16.7	34.2	73.3*	51.7*
Cn1cnc(S(=O)(=O)N2C[C@H](O)COC[C@@H]3O[C@H](CC(=O)N4CCN(c5ccccc5)CC4)CC[C@H]32)c1	-8.8	7.6	7.0	.	.
O=C(Cn1ccccc1=S)c1ccc(Cl)c(Cl)c1	7.2	4.6	-7.4	7.8	17.4
Cc1csc(NC(=O)c2ccc(C)c([N+](=O)[O-])c2)n1	.	7.9	-58.5	68.2*	16.8
COc1ccc(NC(=O)N(C)C[C@@H]2OCCCC[C@@H](C)Oc3ccc(NC(=O)Nc4ccc(F)cc4)cc3C(=O)N([C@H](C)CO)C[C@@H]2C)cc1	-7.5	20.3	-16.2	.	.
COC(=O)c1cccc(Nc2nc(-c3cccnc3)nc3ccccc23)c1	6.1	33.0	17.9	44.4	-3.0
Cc1nc(Sc2ccccc2)c(C#N)c(C)c1[N+](=O)[O-]	2.1	-6.5	-13.8	-22.7	16.6
NCC[C@@H]1CC[C@@H](NS(=O)(=O)Cc2ccccc2)[C@@H](CO)O1	-5.3	1.6	-5.9	.	.
COc1cccc(-c2cnc3c(c2)C(=O)N([C@H](C)CO)C[C@H](C)[C@@H](CN(C)CC2CCCC2)O3)c1	-5.5	-13.0	-23.5	.	.
C[C@H]1CN([C@@H](C)CO)C(=O)c2cccc(NS(=O)(=O)c3cn(C)cn3)c2O[C@H]1CN(C)Cc1ccc(C(=O)Nc2ccccc2N)cc1	31.2	5.2	21.1	.	.
SMILES	EWS-Fli inh	LGR2 inh	PAX8 reporter	TWEAK Fn14 block	TROY signal inh
COc1ccc(CN(C)C[C@H]2OCCCC[C@@H](C)Oc3ccc(NS(=O)(=O)c4ccc(OC)cc4)cc3C(=O)N([C@H](C)CO)C[C@H]2C)cc1	.	10.1	12.6	.	.
CCNC(=O)C[C@H]1CC[C@H]2[C@H](COc3ccc(NC(=O)c4cscn4)cc3C(=O)N2C)O1	2.7	-13.5	-17.7	.	.
CN1/C(=C/C=C/c2n(C)c3cc([N+](=O)[O-])c([N+](=O)[O-])cc3[n+]2C)C(C)(C)c2ccccc21	-75.4	?	100.0*	9.9	22.9
Cc1csc(NC(=O)c2ccc(S(=O)(=O)N3CCCC3)cc2)n1	-41.4	-24.8	-67.0	0.8	-29.8
O=[N+]([O-])c1ccc(NC(=S)NCc2ccc(F)cc2)cc1	7.9	7.8	-9.9	36.0	55.6*
C[C@H]1CN([C@@H](C)CO)C(=O)c2cc(NC(=O)CCCCCC(=O)Nc3ccccc3N)ccc2O[C@H]1CN(C)C(=O)NC1CCCCC1	.	9.3	.	.	.
COCCn1c(C)cc(C(=O)CSc2nnnn2C2CCCC2)c1C	81.8*	79.9*	38.6	74.9*	14.2
CCOc1ccccc1N1CCN(c2ncnc3scc(-c4ccc(OC)cc4)c23)CC1	.	42.6	.	40.0	58.6*
CCCc1[nH]nc2c1C(C1CCCCC1)C(C#N)=C(N)O2 (stereo not given)	-9.3	.	5.6	54.7*	6.6
CCC(=O)Nc1ccc2c(c1)C(=O)N(C)[C@@H]1CC[C@H](CC(=O)NCCc3ccccc3)O[C@@H]1CO2	2.9	3.5	-1.9	.	.
CC(C)CCCCCCCCCCCCC(=O)NCC(=O)NC1C(O)C(O)C(Nc2ncnc3nc[nH]c23)OC1C(O)CO (stereo not given)	.	.	.	97.1*	72.5*
COC(=O)c1cc(=O)n(Cc2cccs2)c(=Nc2ccc(F)cc2)s1	11.7	55.5*	15.8	55.5*	3.8
Cc1noc(C)c1NC(=O)Nc1cccc2c1O[C@@H](CN(C)C(=O)NC(C)C)[C@H](C)CN([C@H](C)CO)C2=O	-0.1	-4.3	-32.2	.	.
CCCc1cn(CC[C@H]2CC[C@@H](NC(=O)Cc3cccnc3)[C@H](CO)O2)nn1	1.9	-4.7	-2.0	.	.
Cc1ccc(S(=O)(=O)N[C@@H]2CC[C@@H](CCNC(=O)c3ccccc3F)O[C@@H]2CO)cc1	-6.1	11.2	0.8	.	.
Cc1ccc(S(=O)(=O)Nc2ccc3c(c2)CC(=O)N([C@@H](C)CO)C[C@H](C)[C@H](CN(C)C(=O)Nc2ccc(F)cc2)O3)cc1	-3.6	-0.9	2.0	.	.
Oc1ccccc1N1CCN(c2ncnc3scc(-c4ccccc4)c23)CC1	4.9	27.2	16.7	55.9*	40.6
CCCCN(C)C(=S)Nc1ccc2nc(N3CCN(CC)CC3)cc(C)c2c1	2.9	5.7	-15.6	34.2	61.7*
C[C@@H]1CN([C@H](C)CO)S(=O)(=O)c2ccc(-c3ccncc3)cc2O[C@H]1CN(C)Cc1cccnc1	-4.1	0.4	.	.	.
CN(C)S(=O)(=O)c1cccc(NC(=O)c2cccc(S(=O)(=O)N3CCc4ccccc43)c2)c1	20.5	20.9	54.2	60.3*	34.7
COc1ccc(OC)c(CC(=O)Nc2ccc3c(c2)CCC3)c1	4.1	18.3	0.3	-0.6	8.4
O=C(CSc1nnc2scc(-c3ccccc3)n12)Nc1nsc(-c2ccccc2)n1	-1.9	36.1	.	22.5	34.6
